Bioassay records as filed in PubChem BioAssay.
p53 reactivator – qHTS assay for re-activators of p53 using a Luc reporter; H1299 p53-A138V BP100-luciferase reporter, luminescence, 24 h; Potency, µM (top dose mostly 92.2 µM), actives largely listed as activators; hit rate 0.063% among 320,000; AID 504706, 2011; also: nearly all actives have a fitted effect of over 45% in size
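H1299 (p53-null), stable ts p53-A138V + BP100-Luc; 1000 cells/well, Opti-MEM/10% FBS; cpd 4 pt, 1:5; 24 h, 37 deg C, 5% CO2; detection reagent 10 min RT; luminescence.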
miR-21 reporter – qHTS Assay for Modulators of miRNAs and/orActivators of miR-21; HeLa miR-21 FLuc reporter, luciferase, 48 h; Potency, µM (highest dose often 38.3 µM), most hits filed as activators; 340,000 tested, under 10 active; AID 2288, 2010;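 also: miR-21 action dims this reporter so a rising signal means less miR-21 action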
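Compounds were titrated across several concentrations (up to approximately 40 uM) and incubated 48 hours with HeLa miR-21-FLuc reporter cells (miR-21 target sequence downstream of FLuc, endogenous miR-21). Readout was firefly luciferase luminescence after lytic detection reagent.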
Nrf2 activator – qHTS of Nrf2 Activators. AREc32 ARE-luciferase reporter (MCF7-derived line), luminescence, 24 h. Potency, µM (highest dose often 46.1 µM), usual class: activators. hit rate 0.31% among 410,000. AID 624171, 2012; also: nearly all actives have a fitted effect of over 65% in size
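Nrf2 activation is followed as ARE-luciferase induction in the AREc32 line after one day of compound treatment; luminescence is read with Steady-Glo.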
A549 tox – Nrf2 qHTS screen for inhibitors: counterscreen for cytotoxicity. Potency, µM (highest dose often 46 µM), hits mostly inhibitors. hit rate 0.16% among 390,000. AID 504648, 2011. A549 ARE-Fluc cells, CellTiter-Fluor viability, 18-24 h
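A549 ARE-Fluc cells in 5% FBS OPTI-MEM, 5000 cells/well, rested 2 h then exposed to compounds in concentration-response for 18-24 h at 37 °C. Viability by CellTiter-Fluor fluorescence (Ex 405/Em 525) after 30 min; luciferase luminescence (BugLite, 15 min, RT) read afterwards.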
ClpP mod – qHTS Assay for Activators of ClpP | Potency, µM (highest dose often 57.5 µM) | ATP-dependent Clp protease proteolytic subunit (Bacillus subtilis (strain 168)), P80244 | purified B. subtilis ClpP, FRET peptide cleavage, 20 min | hit rate 1.9% among 340,000; active = well fitted falling curve with a large enough effect; inconclusive = small, poorly fitted or top-dose-only effect; inactive = no such curve, though single readings can be large or run the other way; also: the source files actives as falling curves though it sought activators and does not explain the sign; nearly all actives have a fitted effect of over 65% in size
Target sequence (P80244 whole entry, looked up): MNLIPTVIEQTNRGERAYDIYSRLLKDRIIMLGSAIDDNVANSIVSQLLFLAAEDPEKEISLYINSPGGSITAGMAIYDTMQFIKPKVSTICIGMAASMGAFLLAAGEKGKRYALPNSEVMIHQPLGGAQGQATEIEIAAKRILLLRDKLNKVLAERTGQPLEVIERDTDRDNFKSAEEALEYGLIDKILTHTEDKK
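FRET quenching reversal measured ClpP activation: 10 microg/mL B. subtilis ClpP at pH 8 with the FRET-FV decapeptide, read at 430 nm after 320 nm excitation. The 20-min minus 0-min signal was scaled between DMSO/no-enzyme wells and ADEP (5.8 microM final).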
Nrf2 inh – Nrf2 qHTS screen for inhibitors | A549 ARE-Fluc reporter, luciferase luminescence, 18-24 h | Potency, µM (highest dose often 46 µM), hits mostly inhibitors | hit rate 2.1% among 360,000 | AID 504444, 2011; also: nearly all actives have a fitted effect of over 60% in size
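Cells were seeded and rested 2 h, then exposed to compounds for 18-24 h. CellTiter-Fluor was read first as a viability measure. BugLite was added 15 min before the final luminescent read of ARE-luciferase activity in A549 cells.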
Of the large screens only hits and unclear results are named; the others gave an inactive call. Only some compounds are listed: those with a hit (about 3.7% of all), similar ones and a draw of the others. Unless noted, calls follow the shape of the dose curve; as a rule, active = well fitted curve in the direction sought with a large enough effect; inconclusive = small, poorly fitted or top-dose-only effect, or another doubt; inactive = no such curve, though single readings can be large; an effect the other way counts as inactive or inconclusive.

COc1ccc2c(c1)c([C@@H]1[C@H](C)[C@H]3CCCC[C@H]3CN1S(=O)(=O)c1ccc(C)cc1)cn2C	none (no result: miR-21 reporter)
O=C(N/N=C1\C/C(=N\NC(=O)c2ccncc2)c2ccccc21)c1ccncc1	Nrf2 activator inconclusive, A549 tox inconclusive, Nrf2 inh 7.31µM
Cc1ccc(-c2ccc3c(c2)O[C@H](CN(C)C(=O)Nc2ccc(C(F)(F)F)cc2)[C@H](C)CN([C@H](C)CO)S3(=O)=O)cc1	none (no result: p53 reactivator, miR-21 reporter, A549 tox, Nrf2 inh)
Nc1nc(SCC(=O)Nc2cccc(C(F)(F)F)c2)n[nH]1	Nrf2 inh 18µM (no result: p53 reactivator)
N#C/C(=C\c1ccc(-c2cc(Cl)ccc2Cl)o1)C(=O)Nc1ccccc1C(=O)O	none (no result: p53 reactivator)
COc1ccccc1CNC(=O)c1ccc(-c2nc(CN3CCc4ccccc43)c(C)o2)cc1	miR-21 reporter inconclusive (no result: p53 reactivator, Nrf2 inh)
CN(C(=O)COC(=O)c1ccccc1NCCO)C1CCS(=O)(=O)C1 (stereo not given)	ClpP mod 20µM (no result: miR-21 reporter)
CCCn1c(SCC(=O)Nc2nnc(CC)s2)nc2c1c(=O)n(C)c(=O)n2C	none (no result: Nrf2 activator, A549 tox, ClpP mod, Nrf2 inh)
O=c1cc(-c2ccccc2)[nH]c2nc3ccccc3n12	ClpP mod 11µM, Nrf2 inh inconclusive
Cc1cc(O)c(C(c2ccc(F)cc2)N2CCCCC2)c(=O)n1Cc1ccco1 (stereo not given)	none (no result: p53 reactivator, Nrf2 inh)
CC1CCc2c(nc3ncnn3c2NCCc2ccccc2F)C1 (stereo not given)	A549 tox inconclusive, Nrf2 inh 3.3µM (no result: ClpP mod)
CC(C)(C)Sc1ccc2nc3c(n2c1)CCCC3	ClpP mod 15.8µM
O=C(Cn1c(=O)n(CCCS(=O)(=O)C2CCCCC2)c(=O)c2ccccc21)Nc1ccc(F)c(Cl)c1	none (no result: p53 reactivator)
CCOc1cc(CNCc2ccc(C(=O)O)cc2)ccc1OC	none (no result: ClpP mod)
O=S(=O)(c1c(F)cccc1F)N1CCN(S(=O)(=O)c2c(F)cccc2F)CC1	Nrf2 inh inconclusive (no result: p53 reactivator, miR-21 reporter, Nrf2 activator, ClpP mod)
O=c1c2ccccc2nc2n1CCc1c-2[nH]c2ccccc12	p53 reactivator inconclusive, Nrf2 inh inconclusive (no result: miR-21 reporter)
COc1ccc(-c2c(-c3ccsc3)oc(=O)c3cc(OC)c(OC)cc23)cc1	ClpP mod inconclusive (no result: miR-21 reporter)
CC1=C(C(=O)OC2CCCCC2)C(c2ccco2)C2=C(CC(C)(C)CC2=O)N1 (stereo not given)	ClpP mod 32µM (no result: Nrf2 inh)
O=C(NC(=S)Nc1ccccc1Br)C1CCCC1	p53 reactivator 28µM, Nrf2 inh inconclusive
COc1ccccc1CNc1ccccc1F	none (no result: ClpP mod)
CCCCCOc1ccc(C2C(C(C)=O)=C(C)Nc3ncnn32)cc1OC (stereo not given)	ClpP mod 11µM
O=S(=O)(c1ccc(-c2csc(=Nc3ccc(F)cc3)n2CCCCCCO)cc1)N1CCCC1	miR-21 reporter inconclusive, A549 tox inconclusive, Nrf2 inh 23µM (no result: p53 reactivator)
COCCNC(=O)Cn1c(-c2cccs2)cc2cc(Cl)ccc21	ClpP mod 28µM (no result: p53 reactivator)
Cc1nc(N2CCN(S(=O)(=O)c3ccccc3C#N)CC2)c2c(-c3ccccc3)csc2n1	Nrf2 inh inconclusive (no result: miR-21 reporter)
C=CCN(CC=C)C(=S)NC(=O)c1ccc(OC)cc1	none
COc1cccc2sc(Nc3nc(-c4ccccn4)cs3)nc12	p53 reactivator 25µM (no result: Nrf2 activator, A549 tox, ClpP mod, Nrf2 inh)
COc1ccc(C2=Nc3ccccc3OC2)cc1	p53 reactivator inconclusive, Nrf2 activator 11µM, Nrf2 inh inconclusive
COc1ccc(Br)cc1CNC(=O)Cn1c(=O)c2cccn2c2ccc(F)cc21	none (no result: p53 reactivator)
O=S(=O)(c1ccc(NC(=S)N2CCCCC2CO)cc1)N1CCOCC1 (stereo not given)	none (no result: p53 reactivator, miR-21 reporter, A549 tox, Nrf2 inh)
O=C(O)c1ccccc1C(=O)Nc1ccc(Oc2cccc3ccccc23)cc1	miR-21 reporter inconclusive, Nrf2 inh 21µM (no result: ClpP mod)
